Results filed as inconclusive are left out. Entries that show only a call come without a potency. Activity calls are given as the source filed them. Calls follow the shape of the dose curve; as a rule, active = well fitted cell-killing curve with a large enough effect; inconclusive = small, poorly fitted or top-dose-only effect; inactive = flat fitted curve, though single readings scatter.
Potency is read from the fitted curve at half-maximal effect.

The experiment can be described thus: DAPI mCherry counterscreen qHTS for Zika virus inhibitors. Also: nearly all actives have a fitted effect of over 55% in size. Particulars: Vero cells, DAPI nuclear count cytotoxicity, imaging 48-72 h, infected with Zika reporter virus, MOI 1; series mostly up to 32.6 µM. In outline:
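Imaging read-out after fixation and Hoechst nuclear staining: percent infection from mCherry-positive cells (above 3 SD of negative controls) and nuclear counts. Setup: Vero cells pre-plated overnight, compound added, infected with ZIKV-mCherry (MOI 1), 48-72 hrs, 37 degrees C.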
For orientation: Counterscreens check selectivity or assay interference.
On to `CN(Cc1ccc(C(=O)O)cc1)c1ccc(OCc2c(-c3c(Cl)cccc3Cl)noc2C2CC2)nc1C(F)(F)F`, for which the Potency was 15.8 µM (active).

As to `Cc1ccc(-c2nnc(Nc3ccc(S(N)(=O)=O)cc3)c3ccccc23)cc1S(=O)(=O)N1CCOCC1`, the Potency entry is “inactive”.

As to `Cc1nn2c(=O)cc(COC(=O)c3ccc(NC(=O)c4ccc(C(C)(C)C)cc4)cc3)nc2s1`, the Potency is 28.2 µM (active).

As to `O=C(O)c1ccc(NC(=O)c2cn(-c3ccccc3)nc2-c2ccc(Br)cc2)cc1`, the Potency is 35.5 µM (active).

Consider `CCCCCCCOc1cc2c(cc1/C(C)=C/c1ccc(C(=O)O)cc1)C(C)(C)CCS2(=O)=O`, for which the Potency is 15.8 µM (active).

Turning to `Cc1nc(N=Nc2ccc(S(=O)(=O)O)cc2S(=O)(=O)O)c(COP(=O)(O)O)c(C=O)c1O`, the Potency entry is “inactive”.

Consider `Nc1cc(N)c(N=Nc2ccc(S(=O)(=O)Nc3nccs3)cc2)cc1N=Nc1ccc(S(=O)(=O)Nc2nccs2)cc1`, for which the Potency entry was “inactive”.

In the case of `N#C/C(=C\c1ccc(-c2ccc(Cl)c(C(=O)O)c2)o1)c1nc2ccccc2[nH]1`, the Potency result was “inactive”.

Regarding `Cc1cccc(C)c1-n1c(SCC(=O)Nc2ccc(C(=O)O)cc2)nnc1-c1cccc([S+](=O)([O-])N2CCCC2)c1`, the Potency entry was “inactive”.

As for `CN(C)CC[C@H](CSc1ccccc1)Nc1ccc(S(=O)(=O)NC(=O)c2ccc(N3CCN(Cc4ccccc4-c4ccc(Cl)cc4)CC3)cc2)cc1[N+](=O)[O-]`, the Potency is 5.01 µM (active).

In the case of `CC[C@H](C)[C@H]1O[C@]2(CC[C@@H]1C)C[C@@H]1C[C@@H](C/C=C(\C)[C@@H](O[C@H]3C[C@H](OC)[C@@H](O[C@H]4C[C@H](OC)[C@@H](O)[C@H](C)O4)[C@H](C)O3)[C@@H](C)/C=C/C=C3\CO[C@@H]4[C@H](O)C(C)=C[C@@H](C(=O)O1)[C@]34O)O2`, the Potency is 8.91 µM (active).

With `CC(C)(C)Sc1c(CC(C)(C)C(=O)O)n(Cc2ccc(Cl)cc2)c2ccc(OCc3ccc4ccccc4n3)cc12`, the Potency is 35.5 µM (active).

For `Cc1c(NS(=O)(=O)c2ccccc2)cc(C(C)C)c(O)c1S(=O)(=O)c1ccc(Cl)cc1`, the Potency was 28.2 µM (active).

`Fc1cc(C2=Nn3c(COc4ccc(Cl)cc4Cl)nnc3S/C2=C\c2ccc(-c3ccc(Cl)cc3)o2)c(Cl)cc1Cl`: the Potency result is “inactive”.

Regarding `CCOC(=O)c1ccc(N2C(=O)c3n[nH]c(-c4cccs4)c3C2c2ccc(Cl)cc2Cl)cc1` (stereo not given), the Potency was 11.2 µM (active).

As for `Cc1ccc([C@@H]2CC=C(C(=O)O)[C@H](c3ccc(C(C)(C)C)cc3)N2S(=O)(=O)c2ccc(C)cc2)cc1`, the Potency is 31.6 µM (active).

With `O=C(O)c1ccc(CCCc2ccc(OCCc3ccc(F)cc3)cc2)o1`, the Potency is 31.6 µM (active).

Turning to `O=c1cc(-c2ccccc2)oc2cc(O)c(O)c(O)c12`, the Potency result was “inactive”.

Take `Nc1ncnc2c1ncn2[C@@H]1O[C@H](CSCC[C@H](N)C(=O)O)[C@@H](O)[C@H]1O`: the Potency result was “inactive”.

With `Cc1nc(N=Nc2cc(S(=O)(=O)O)c3cc([N+](=O)[O-])cc(S(=O)(=O)O)c3c2)c(COP(=O)(O)O)c(C=O)c1O`, the Potency result is “inactive”.

Take `O=C(Nc1ccc(S(=O)(=O)Nc2nccs2)cc1)C(c1ccccc1)c1ccccc1`: the Potency result is “inactive”.

As for `O=C(O)CSc1nc2ccc(NC(=O)COc3ccc(Cl)cc3)cc2s1`, the Potency entry was “inactive”.

`COc1ccc(Br)cc1S(=O)(=O)NC(=O)/C=C/c1ccccc1Cc1ccc2ccccc2c1`: the Potency is 31.6 µM (active).

For `Oc1c(Cl)cc(Cl)cc1Sc1cc(Cl)cc(Cl)c1O`, the Potency result was “inactive”.

As for `CNC(=O)c1cc(Oc2ccc(NC(=O)Nc3ccc(Cl)c(C(F)(F)F)c3)cc2)ccn1`, the Potency is 4.47 µM (active).

In the case of `Cc1ccc(C(=O)Nc2ccc(S(=O)(=O)O)c3cc(S(=O)(=O)O)cc(S(=O)(=O)O)c23)cc1NC(=O)c1cccc(NC(=O)Nc2cccc(C(=O)Nc3cc(C(=O)Nc4ccc(S(=O)(=O)O)c5cc(S(=O)(=O)O)cc(S(=O)(=O)O)c45)ccc3C)c2)c1`, the Potency result is “inactive”.

Regarding `Nc1c(N=Nc2ccc([N+](=O)[O-])cc2)c(S(=O)(=O)O)cc2cc(S(=O)(=O)O)c(/C=C/c3ccccc3)c(O)c12`, the Potency entry is “inactive”.

For `COc1cc(Nc2nc3ccccc3nc2NS(=O)(=O)c2ccc(NC(=O)c3ccc(C)c(OC)c3)cc2)cc(OC)c1`, the Potency is 4.47 µM (active).

For `Cc1ccc(NC(=O)c2ccc3c(O)c(S(=O)(=O)c4ccc(Cl)cc4)c(=O)[nH]c3c2)cc1`, the Potency result is “inactive”.

For the compound `Cc1c(C2(c3cc(C(C)C)c(O)c(Br)c3C)OS(=O)(=O)c3ccccc32)cc(C(C)C)c(O)c1Br`, the Potency entry is “inactive”.

The values are drawn from PubChem BioAssay AID1347156 (National Center for Advancing Translational Sciences (NCATS), 2019).
